# Experimental data: the supplement of paper PMC12669032
# A number with no mark means an inactive call.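 How the source made its calls: active = AUC reduced over 20% with Padj below 0.05 in at least 2 of 3 replicates; inactive = otherwise.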
# Assays:
# Roseburia intestinalis = assay: growth AUC relative to DMSO control (median of replicates) (fraction); higher = more growth (less inhibition), active = hit call of the paper; conditions: 20 µM; 24 h
# Method in brief: (§1)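 Three biological replicates, each grown on a separate day, were combined as a median for every value. In each, a gut bacterial monoculture in mGAM started at OD600 0.05 and grew anaerobically at 37 °C with 20 µM compound (1% DMSO), with OD600 read hourly over 24 h. Area under the growth curve was normalised against the plate median of solvent-only wells, or against row and column medians on the industrial chemical plate, after the minimum OD was set to 0.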
# Streptococcus salivarius = assay: as above; conditions: 20 µM; 24 h
# Method in brief: as §1
SMILES,growth AUC (Roseburia intestinalis),growth AUC (Streptococcus salivarius)
C[Si](Cn1cncn1)(c1ccc(F)cc1)c1ccc(F)cc1,0.853,0.988
CCOP(=O)(OCC)OP(=O)(OCC)OCC,0.969,1.03
Cc1cc(C(F)(C(F)(F)F)C(F)(F)F)ccc1NC(=O)c1cccc(I)c1C(=O)NC(C)(C)CS(C)(=O)=O,1.67,0.919
C=CCOC(=O)C(C)(C)OC(=O)c1cc(-n2c(=O)cc(C(F)(F)F)n(C)c2=O)ccc1Cl,0.994,0.98
CO/N=C(/C1=NOCCO1)c1ccccc1Oc1ncnc(Oc2ccccc2Cl)c1F,0.997,1.04
CCS(=O)(=O)Cc1ccccc1OC(=O)NC,0.964,0.927
CCC/C(=N\OCC)C1=C(O)CC(CC(C)SCC)CC1=O (stereo not drawn),1,1.01
CCOP(=S)(OCC)Oc1cc(Cl)c(Br)cc1Cl,0.948,0.958
CCOP(=S)(NC(C)CC)Oc1cc(C)ccc1[N+](=O)[O-] (stereo not drawn),1.01,0.976
CNC(=O)Oc1cc(C)c(N(C)C)c(C)c1,0.962,0.961
N#Cc1c(Cl)c(Cl)c(Cl)c(C#N)c1Cl,0.939,0.88
CCOP(=S)(OCC)Oc1cc(-c2ccccc2)on1,0.993,0.995
Cc1c(F)c(F)c(COC(=O)[C@@H]2[C@H](/C=C(\Cl)C(F)(F)F)C2(C)C)c(F)c1F (mixture of isomers),0.986,0.993
CCCSP(=O)(OCC)SCCC,1,0.984
CNC(=O)Oc1cc(C)c(SC)c(C)c1,0.928,0.968
CC(Cc1ccc(C(C)(C)C)cc1)CN1CCCCC1 (stereo not drawn),0.976,1
C=CCC1=C(C)C(OC(=O)C2C(C=C(C)C)C2(C)C)CC1=O (stereo not drawn),0.968,0.986

SMILES,growth AUC (Roseburia intestinalis),growth AUC (Streptococcus salivarius)
CC(C)N(Cc1ccccc1)C(=O)C(C)(C)C,0.898,0.961
O=c1oc2ccccc2c(O)c1C1CC(c2ccc(-c3ccc(Br)cc3)cc2)Cc2ccccc21 (stereo not drawn),0.345 (active),0.393 (active)
COP(=S)(OC)Oc1ccc([N+](=O)[O-])c(Cl)c1,0.926,1.05
CCC1(C(=O)NC(C)c2ccc(Cl)cc2)C(C)C1(Cl)Cl (stereo not drawn),0.888,0.97
C=CC1(C)OC(=O)N(c2cc(Cl)cc(Cl)c2)C1=O (stereo not drawn),0.973,1.02
COP(N)(=O)SC (stereo not drawn),1,0.996
COc1cc(OC)nc(NC(=O)NS(=O)(=O)c2ncccc2C(F)(F)F)n1,1,1.01
ClC1C(Cl)C(Cl)C(Cl)C(Cl)C1Cl (mixture of isomers),1.02,0.974
CON(C)C(=O)Nc1ccc(Cl)c(Cl)c1,0.925,0.945
C=CCC1=C(C)C(OC(=O)[C@@H]2[C@@H](C=C(C)C)C2(C)C)CC1=O (stereo partly drawn),1.05,1.01
CC(C)[C@H](C(=O)O[C@H](C#N)c1cccc(Oc2ccccc2)c1)c1ccc(Cl)cc1,0.913,0.948
Clc1ccc(C2(Cn3cncn3)CC(Br)CO2)c(Cl)c1 (stereo not drawn),0.99,0.988
CCOP(=O)(SC(C)CC)N1CCSC1=O (stereo not drawn),1.03,1.02
COP(=O)(OC)Oc1ccc(S(C)(=O)=O)c(C)c1,1.02,1.01
OC(c1ccc(F)cc1)(c1cncnc1)c1ccccc1Cl (stereo not drawn),0.975,0.996
CC1(C)OC(c2ccco2)CN1C(=O)C(Cl)Cl (stereo not drawn),1.03,1.01
CSC1=N[C@@](C)(c2ccccc2)C(=O)N1Nc1ccccc1,0.997,1.01
